Bioassay records: PubChem, National Center for Advancing Translational Sciences (NCATS)
This is a sample that favours compounds with a hit; in the whole collection about 10% have one here.
GPT2 inh = inhibitors of human GPT2 alanine aminotransferase; Recombinant GPT2, coupled pyruvate oxidase/HRP Amplex Red fluorescence; Potency, µM (doses to about 57.7 µM), for the others: at the highest dose activity change, negative = inhibition, actives largely listed as inhibitors; actives 0.25% (n = 100,000); AID 1671188; further: nearly all actives have a fitted effect of over 60% in size
Target sequence (Q8TD30 whole entry, looked up): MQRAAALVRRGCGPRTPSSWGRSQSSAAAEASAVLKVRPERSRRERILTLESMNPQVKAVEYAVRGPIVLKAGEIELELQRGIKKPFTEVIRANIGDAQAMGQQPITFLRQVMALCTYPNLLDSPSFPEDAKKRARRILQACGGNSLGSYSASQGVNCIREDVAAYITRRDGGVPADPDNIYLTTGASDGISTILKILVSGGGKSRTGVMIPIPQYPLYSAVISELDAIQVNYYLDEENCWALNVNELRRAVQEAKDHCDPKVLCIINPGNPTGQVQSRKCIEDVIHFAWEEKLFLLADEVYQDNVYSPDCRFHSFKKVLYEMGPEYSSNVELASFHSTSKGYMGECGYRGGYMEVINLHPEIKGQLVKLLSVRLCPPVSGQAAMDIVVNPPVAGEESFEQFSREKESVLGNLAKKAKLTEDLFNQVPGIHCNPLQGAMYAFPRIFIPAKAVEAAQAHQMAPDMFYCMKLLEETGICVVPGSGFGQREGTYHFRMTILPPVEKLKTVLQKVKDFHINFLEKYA
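Fluorescence read-out: pyruvate from GPT2 turnover coupled to pyruvate oxidase, HRP and Amplex Red (0.2mM ThPP, 0.2U/mL PO and HRP, 50uM Amplex final). Substrates 250uM a-KG, 2mM L-alanine; enzyme 10ng/uL; 30 min RT.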
HEK cytotox = kills HEK 293 cells; HEK 293 viability, ATP luminescence (CellTiter-Glo), 48-72 h; actives 6.6% (n = 94,000); Potency, µM (top dose mostly 115 µM), inactives show at the top dose activity change, negative = cytotoxicity, hits mostly inhibitors; further: nearly all actives have a fitted effect of over 60% in size
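Cells seeded first (HEK 293, 250 cells/well), then compound added by pintool. Incubation ran 48 or 72 hr at 37 degree Celsius. CellTiter-Glo was added and luminescence imaged after 10 min at room temperature.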
NPR1 antag = human Npr1 receptor antagonism | P16066 | HEK293 hNpr1 GloSensor cGMP, ANP-stimulated luminescence | Potency, µM (doses to about 46.3 µM), without a hit: at the top dose activity change, negative = inhibition, actives largely listed as inhibitors | actives 1.6% (n = 76,000) | AID 1347048; calls by dose curve; further: nearly all actives have a fitted effect of over 60% in size
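HEK293 cells stably expressing human Npr1 and cGMP GloSensor pGS-40F, loaded 2 h with 2% GloSensor reagent, given compound 30 min at room temperature. Luminescence read before and 20 min after 0.1 nM hNppA.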
3T3 cytotox = cytotoxic compounds in NIH 3T3 cells | NIH 3T3 viability, CellTiter-Glo ATP luminescence, 48-72 h | Potency, µM (doses to about 96.7 µM), for inactives: at the highest dose activity change, negative = cytotoxicity, most hits filed as inhibitors | actives 4.3% (n = 94,000) | AID 1345082; further: nearly all actives have a fitted effect of over 55% in size
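First NIH 3T3 cells are plated at 400 cells/well; next compound is pinned in; then plates incubate 48 or 72 hr at 37 °C; finally CellTiter-Glo is added and luminescence read after 10 min.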
FLuc inh = inhibitors of firefly (Photinus pyralis) luciferase | P08659 | purified P. pyralis luciferase, luminescence, biochemical | Potency, µM (series often up to 115 µM), usual class: inhibitors | actives 2.5% (n = 76,000); further: nearly all actives have a fitted effect of over 65% in size
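Biochemical qHTS: compound (6-point titration) added to 10uM D-luciferin plus 10uM ATP in Tris acetate pH 7.5 buffer with Mg, Tween-20 and BSA, then purified enzyme at 10nM; light output imaged.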
Active calls of the source: *; i = inactive; ? = inconclusive; / = not tested or not shown; [ ] = remark or other dose. Unless noted, the call rests on the fitted dose curve; in most records, active means well fitted curve in the direction sought with a large enough effect; inconclusive means small, poorly fitted or top-dose-only effect, or another doubt; inactive means no such curve, though single readings can be large; an effect the other way counts as inactive or inconclusive. On the % scale 0 is the no-effect control and ±100 the full control effect; potency means the concentration at half of the fitted maximal effect.

SMILES | GPT2 inh | HEK cytotox | NPR1 antag | 3T3 cytotox | FLuc inh
Cc1noc(-c2cn(C3CCN(C(=O)c4ccc(C#N)cc4)CC3)nn2)n1 | i | -1.8% | 0.3% | -12.8% | i
CC(C)C[C@@H]1N[C@H](C(=O)N(C)CCC#N)Cc2c[nH]c3cccc1c23 | 3.0%[88.5 µM] | -29.8%[172 µM] | 10.7%[70.6 µM] | -13.6%[174 µM] | i
COCCN1C(=O)CCc2cc(NC(=O)c3ccc(C)c(C)c3)ccc21 | -23.5% | ? | 1.7% | ? | ?
O=C(c1ccc2cc[nH]c2c1)N1CCC(N2CC(OCC3CC3)C23CCCCC3)CC1 (centres undefined) | ? | 50.1µM* | 1.8% | ? | i
Cn1cc(-c2ccccc2Oc2ccccc2)c2nc(CN3CCOCC3)cn2c1=O | -0.7%[88.5 µM] | -6.5%[172 µM] | 1.2%[70.6 µM] | 89.1µM* | i
CC(C)CCN1CCCC2(C1)C(=NC1CCCCC1)NC(=O)N2c1cccnc1 (centres undefined) | i | ? | / | ? | /
Cc1ccc(NC(=O)NCCc2ncc(C)n2C2CCC2)cc1C | i | 79.4µM* | -16.0% | -19.1% | i
CC(C)C[C@@H]1N[C@H](C(=O)NCC2CC2)Cc2cn(Cc3ccccn3)c3cccc1c23 | i | 44.7µM* | -17.8%[70.6 µM] | 39.8µM* | i
COc1ncccc1-c1ncc2c(n1)OCCN(c1cccc(C(F)(F)F)c1)C2=O | -9.2%[88.5 µM] | -16.4%[172 µM] | 1.4%[70.6 µM] | 25.1µM* | i
COc1cccc(Nc2ccc3c(n2)C(C)(C(=O)NCc2cccs2)CN(C)C3)c1 (centres undefined) | -8.7%[88.5 µM] | ? | -4.6%[70.6 µM] | ? | i
O=C(c1ccccc1OCC1CCCN(C2CCCCC2)C1)N1CCCC1 (centres undefined) | i | ? | -4.1% | -12.8% | i
O=C(Nc1cnc(-c2cccc(Cl)c2)nc1)C1CCCO1 (centres undefined) | -0.1% | ? | ? | -25.6% | 2.82µM*
O=C(c1ccncc1)N1CCCC(n2cc(-c3nc(-c4ccccc4)no3)nn2)C1 (centres undefined) | i | -29.7% | -29.3% | ? | ?
Cc1ccccc1C(=O)N1CCCC(c2nn(-c3ccc(Cl)cc3)c(=O)[nH]2)C1 (centres undefined) | 3.5% | ? | -7.2% | ? | i
OCc1ccc(CN2Cc3[nH]cnc3C[C@H]2c2nc(-c3ccncc3)no2)o1 | 2.7%[88.5 µM] | -15.6%[172 µM] | 2.5%[70.6 µM] | -16.2%[138 µM] | ?
O=c1cc2c(nn1Cc1ccc(OC(F)(F)F)cc1)CCCCC2 | -6.3% | 44.7µM* | -20.8% | ? | i
Cc1nn(-c2ccccc2)c(Oc2ccccc2F)c1CCC(=O)N1CCSCC1 | ? | 35.5µM* | -17.1% | ? | i
COc1ccc(-c2cc(N3CCCC(NC(=O)CCc4ccccc4OC)C3)n[nH]2)cc1 (centres undefined) | -18.9% | 39.8µM* | -4.4% | ? | i
CCn1cc(-c2cc3c(cn2)CN(Cc2cccnc2)CCN3)cn1 | 2.8%[88.5 µM] | ? | 1.7%[70.6 µM] | 1.9%[138 µM] | 63.1µM*
COc1ccccc1-c1cnc2n[nH]c(-c3ccc4c(c3)OCO4)c2n1 | ? | 35.5µM* | ? | 35.5µM* | i
COc1ccc(Nc2cnc3ccc(N(C)Cc4cccnc4)nn23)cc1 | 1.3%[88.5 µM] | ? | -15.3%[70.6 µM] | ? | i
Cc1ccc(-c2cccc(CN3CCCC3C(=O)NCC(F)F)c2)cc1Cl (centres undefined) | / | 39.8µM* | / | ? | /
CN1c2cc(C(=O)Nc3ccc(F)cc3)ccc2C(=O)N2CCCCCC21 (centres undefined) | i | ? | -13.6% | ? | 25.1µM*
O=C(NCC(F)(F)F)C1CCCCN1Cc1ccc(-c2ccsc2)cc1 (centres undefined) | -34.1% | ? | / | -29.7% | /
COc1cccc(-c2ccc(C(=O)NCCNC(=O)Nc3ccc(Cl)cc3)cc2)c1 | / | ? | / | -15.7% | /
SMILES | GPT2 inh | HEK cytotox | NPR1 antag | 3T3 cytotox | FLuc inh
CC1=C[C@@H](CNC(=O)c2cccnc2)[C@H](C(C)C)C[C@H]1CC(=O)N1CCCC1 | -2.0%[88.5 µM] | -15.4%[172 µM] | -11.9%[70.6 µM] | -9.9%[138 µM] | 63.1µM*
Cc1ccsc1CN1CCCCCCNC(=O)CC1 | i | ? | -1.5% | -16.1% | i
CN1CC(=O)N(C2CCCCC2)Cc2c1ncnc2N1CCN(c2ncccn2)CC1 | i | 44.7µM* | / | 44.7µM* | /
O=C(NCc1ccc(F)cc1)c1csc(N2CCN(c3ccccc3F)CC2)n1 | 4.4% | -6.4% | -6.2% | -13.2% | i
CCCCOc1ccc(C(=O)N2CCC[C@H]2c2nc(-c3ccc(C)cc3)no2)cc1 | ? | 22.4µM* | -24.1% | 35.5µM* | i
CCc1ccccc1NC(=O)CN1C(=O)C(c2ccccc2)=NC12CCCC2 | i | ? | -8.4% | ? | i
OCc1ccc(CN2Cc3[nH]cnc3C[C@H]2c2nc(-c3ccc4ccccc4c3)no2)o1 | 4.9%[88.5 µM] | 79.4µM* | -21.1%[70.6 µM] | 79.4µM* | ?
O=C(NCC1CCCCC1)C1CCN(C(=O)N2CC3CC(C2)[C@H]2CCCC(=O)N2C3)CC1 (some centres undefined) | 2.7% | ? | 5.1% | -15.6% | i
COc1ccc(CN2CCC3(C2)C(=NC2CCCC2)NC(=O)N3c2cccnc2)cc1 (centres undefined) | i | -8.8% | / | ? | /
CN1CCNc2cc(-c3ccc(N4CCOCC4)cc3)ncc2C1 | 1.5%[88.5 µM] | ? | -18.8%[70.6 µM] | ? | i
O=C(NCc1ccccc1Cl)C1CCCN1Cc1ccc(-c2cncnc2)cc1 (centres undefined) | -4.4% | ? | / | ? | /
CCC(=O)Nc1ccc(C2(C(=O)NCC3CC3)CCCCC2)cc1 | -25.7% | -13.5% | -0.2% | -8.3% | i
O=C(NCCc1cnc[nH]1)c1ccc(-c2ncc3cnc(-c4cccc(F)c4)cn23)cc1 | -4.8%[88.5 µM] | 89.1µM* | 2.2%[70.6 µM] | 50.1µM* | i
C[S+](=O)([O-])Nc1cccc(Nc2ncc(-c3cccc(F)c3)c3c2OCC3)c1 | 2.4%[88.5 µM] | ? | -28.0%[70.6 µM] | 31.6µM* | i
COc1ccc(C(=O)NC2CCN(c3cc(-c4ccc(OC)cc4)[nH]n3)CC2)cc1 | -18.3% | ? | -19.2% | ? | i
Cc1nn(-c2ccc(C(C)C)cc2)c(C)c1[C@@H]1C=C[C@@H](NCc2cccc(Cl)c2)C1 | i | 10µM* | ? | 12.6µM* | 44.7µM*
CSc1ccccc1-c1ccc(N2CCN(C)CC2)nn1 | i | 4.1% | -3.9% | i | 15.8µM*
COCC1CN(C(C)=O)CC12CCN(C(=O)c1cccc(Cl)c1)CC2 (centres undefined) | -10.2% | -12.4% | -6.5% | -24.5% | i
O=C(Cc1ccc(F)cc1)NC1CCN(Cc2ccc(-c3ccsc3)cc2)C1 (centres undefined) | -1.7% | ? | / | ? | /
